# Sampled rows, rich in hits. Any-hit rate of the full collection: about 2%.
# LDHA block: qHTS assay for inhibitors of human lactate dehydrogenase. purified LDHA, NADH/diaphorase-resazurin fluorescence; active compounds read low. activity change, % (values are at about 110 or 230 µM). hit rate 0.15% among 480,000; in the data active = activity change below about -30%; inconclusive = mostly about -25% to -30%;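 note: plate controls were DMSO wells for no effect and wells without enzyme for full effect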
#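 Human LDH5 (2 nM) was incubated with 0.06 mM NADH and 0.2 mM pyruvate for 5 min at room temperature in Tris pH 7.4. Remaining NADH was coupled through diaphorase/resazurin, and resorufin fluorescence was read at 0 and 20 min.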
# aSyn rescue: qHTS of alpha-syn Inhibitors | AID 652106, 2013 | Potency, µM (top dose mostly 46.1 µM), without a hit: at the top dose growth rescue (activation), hits mostly activators | hit rate 0.14% among 370,000 | Yeast expressing alpha-synuclein, growth rescue, BacTiter-Glo, 24 h; note: potency is the fitted concentration of half-maximal effect; % of control where 0% means no effect; nearly all actives have a fitted effect of over 65% in size
#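 Galactose-induced alpha-syn yeast (OD600=0.02, raffinose-pregrown) + pinned cpd, 24 hr, 30 deg C; growth by BacTiter-Glo luminescence. Growth restoration scores as activation.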
# IDH1 R132H inh: qHTS for Inhibitors of mutant isocitrate dehydrogenase 1 (IDH1): qHTS. Isocitrate dehydrogenase [NADP] cytoplasmic (Homo sapiens), O75874. IDH1-R132H enzyme, NADPH consumption, diaphorase/resazurin fluorescence. Potency, µM (doses to about 76.6 µM), for the others: top-dose activity change, negative = inhibition, most hits filed as inhibitors. hit rate 0.093% among 390,000; note: potency is the fitted concentration of half-maximal effect; % is set by controls: 0 for no effect and ±100 for the full control effect; nearly all actives have a fitted effect of over 65% in size
# Target sequence (O75874 whole entry R132H, stated change not applied): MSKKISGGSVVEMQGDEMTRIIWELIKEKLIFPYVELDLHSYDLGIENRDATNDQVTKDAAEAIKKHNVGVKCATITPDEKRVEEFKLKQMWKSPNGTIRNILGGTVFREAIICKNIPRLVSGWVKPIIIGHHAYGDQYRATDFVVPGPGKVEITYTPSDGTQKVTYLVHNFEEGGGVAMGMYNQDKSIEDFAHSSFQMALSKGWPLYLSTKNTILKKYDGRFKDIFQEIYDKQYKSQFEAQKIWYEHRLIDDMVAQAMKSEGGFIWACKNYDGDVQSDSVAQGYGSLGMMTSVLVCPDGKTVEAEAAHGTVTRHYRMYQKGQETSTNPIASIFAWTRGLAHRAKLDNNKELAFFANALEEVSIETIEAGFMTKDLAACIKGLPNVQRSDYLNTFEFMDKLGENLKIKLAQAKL
#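 IDH1-R132H (0.5 ug/mL dispensed) in pH 7.5 Tris buffer was preincubated 30 min with compound, then given a substrate mix of 0.016 mM NADPH and 2 mM alpha-KG for 80 min at room temperature; remaining NADPH was read by diaphorase/resazurin fluorescence.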
# FUS yeast rescue: qHTS for Suppressors of FUS Proteinopathy: Primary screen using FUS-linked yeast assay; S. cerevisiae FUS-expressing, growth rescue, OD600, 24 h; Potency, µM (doses to about 76.6 µM), most hits filed as activators; hit rate 0.24% among 390,000; AID 1347120, 2019;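 note: potency is the fitted concentration of half-maximal effect; plate controls were DMSO vehicle for no effect and reference control for full effect; nearly all actives have a fitted effect of over 55% in size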
#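 FUS-expressing yeast, raffinose-pregrown, induced in 2% galactose minimal medium at OD 0.005; compounds in a dilution series, 24hr at 30C. Growth restoration read as absorbance at 600 nm. CP55940 positive control, DMSO negative.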
# TDP43 rescue: qHTS of TDP-43 Inhibitors | TDP-43 expressing yeast growth rescue, BacTiter-Glo, 24 h | Potency, µM (doses to about 46.1 µM), for the others: at the top dose growth rescue (activation), actives largely listed as activators | hit rate 1.8% among 410,000 | AID 652104, 2013; note: potency is the fitted concentration of half-maximal effect; % of control where 0% means no effect; nearly all actives have a fitted effect of over 50% in size
#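 Yeast cells expressing TDP-43 under galactose induction are exposed to compounds for 24 hr at 30 deg C. BacTiter-Glo luminescence measures growth, so protective compounds score as activators.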
# Abeta yeast res: qHTS for compounds that reverse cellular toxicity of Amyloid beta (A-beta) peptide in yeast: Primary Screen; hit rate 0.063% among 410,000; yeast expressing A-beta42, growth rescue, OD600, 48 h; response scale: 0% DMSO, 100% iron-clioquinol control; Potency, µM (doses to about 46.1 µM), most hits filed as activators; AID 1347071, 2019; note: potency is the fitted concentration of half-maximal effect; nearly all actives have a fitted effect of over 55% in size
#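 Growth rescue measured by 600 nm absorbance after 48 h yeast culture at 30 C with compound. Values normalized between DMSO and an equimolar ferric chloride plus clioquinol control.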
# * marks the source's active call; other numbers are inactive results; i = inactive; ? = inconclusive; / = not tested or not shown. Unless noted, calls come from the whole dose curve; as a rule, active = well fitted curve in the direction sought with a large enough effect; inconclusive = small, poorly fitted or top-dose-only effect, or another doubt; inactive = no such curve, though single readings can be large; an effect the other way counts as inactive or inconclusive.
SMILES,LDHA block,aSyn rescue,IDH1 R132H inh,FUS yeast rescue,TDP43 rescue,Abeta yeast res
Cc1nc2nc(SCC(=O)NCCc3ccc(Cl)cc3)nn2c(C)c1Cc1ccccc1Cl,-1,/,-20%,?,?,i
CSc1nnc(-c2nn(C)c3c2CN(S(=O)(=O)c2ccccc2)CC3)n1C,12,/,/,/,/,/
Cc1ccc(S(=O)(=O)C(CNC(=O)c2ccc(C(F)(F)F)cc2)c2ccco2)cc1 (stereo not given),-15,/,1%,?,-22%,i
CCS(=O)(=O)N1CCN(Cc2ccccc2OC)CC1,-31*,-4%,3%,i,-13%,i
CCC(C)N1CCN(C(=O)c2cccc(Cl)c2)CC1 (stereo not given),-1,/,/,/,/,/
O=C(Nc1nc(-c2ccccn2)cs1)c1ccco1,7,18µM*,-10%,i,-8%,?
COc1ccc(-c2nnc(SCc3nc4ccccc4o3)o2)c(OC)c1,3,/,/,/,/,/
NNC(=S)Nc1ccc(Cl)cc1,-6,-20%,0%,i,6%,?
COc1ccc(Cl)cc1NC(=S)NCCc1ccc(F)cc1,-4,-13%,-4%,i,32µM*,?
Cc1ccc(-c2c3c(nc4sc5c(c24)CCCC5)CC(C)(C)CC3=O)cc1,7,/,/,/,/,/
O=c1[nH][nH]c2c1[C@H](c1ccc(F)cc1)O[C@H](CCC(F)(F)F)C2,2,?,/,i,20µM*,i
O=C(CSc1nc2nc[nH]c2c(=O)[nH]1)NCc1ccccc1,-2,/,/,/,/,/
NC(=O)[C@@H]1CC2(CC(c3cccc(NC(=O)CC(c4ccccc4)c4ccccc4)c3)=NO2)CN1C(=O)c1ccc(Cl)cc1 (stereo not given in full),-1,0%,-6%,28µM*,-9%,i
CCc1ccc(NC(=S)Nc2ccc(C)c(S(=O)(=O)N(CC)CC)c2)cc1,14,/,/,/,/,/
COc1ccc(C)c2sc(N3CCN(C(=O)c4ccco4)CC3)nc12,-1,/,-3%,i,22µM*,i
O=C(OCn1ncc(Br)c(Br)c1=O)c1ccccc1Cl,-4,-7%,3%,i,6.3µM*,i
CCCOc1ccc(CNc2ccc(Oc3ccccc3)cc2)cc1,-1,/,/,/,/,/
Cc1ccccc1C(=O)NCC(c1ccccc1)c1c[nH]c2ccccc12 (stereo not given),11,/,/,/,/,/
O=C(NC(=S)Nc1cccc2cccnc12)c1ccccc1,2,0%,4%,i,15%,i
CCn1c(-c2ccc(O)c(OC)c2)nc2c1c(=O)[nH]c(=O)n2Cc1ccccc1,31,/,/,/,/,/
CC(=O)Nc1cc(F)ccc1-c1csc(NC(=O)CCc2ccco2)n1,7,/,/,/,/,/
CCCc1cc(C(=O)NNC(=S)Nc2cccc(C)c2)cs1,-3,-6%,-3%,/,8.9µM*,i
O=C(O)c1ccccc1C(=O)OC1CCCC2CCCC21 (stereo not given),-3,18%,3%,/,22µM*,i
Cc1ccccc1Cc1c(C)nc2nc(SCC(=O)NCCc3ccc(Cl)cc3)nn2c1C,-1,/,-10%,i,32µM*,i
COc1cc(Cl)c(NC(=O)C2CCN(c3nccnc3Oc3ccc(C)cc3)CC2)c(OC)c1,10,/,/,/,/,/
SMILES,LDHA block,aSyn rescue,IDH1 R132H inh,FUS yeast rescue,TDP43 rescue,Abeta yeast res
O=C(OCC(=O)N(Cc1ccccc1)Cc1ccccc1)c1ccc2ccccc2n1,-37*,/,/,/,/,/
O=C1C(SCCO)=C(SCCO)C(=O)c2ccccc21,21,-80%,25%,i,22µM*,i
Cc1cc2ccccc2n1CC(=O)N1CCCCCC1,3,/,/,/,/,/
CCOC(=O)C(c1ccccc1)N1CCN(c2ccc(OC)cc2)CC1 (stereo not given),0,5%,1%,i,-1%,i
COCCCNC(=O)/C=C/c1ccc(Cl)cc1Cl,-7,0%,3%,i,14µM*,i
O=C(O)c1ccc(CSc2nc3ccccc3o2)cc1,-7,6%,-4%,i,13µM*,i
COc1ccc(C(=O)/C=C2/C(=O)Nc3ccccc32)cc1,0,-53%,-1%,i,2.8µM*,i
C[C@@H]1CN([C@H](C)CO)C(=O)c2cccc(NC(=O)NC3CCCCC3)c2O[C@@H]1CN(C)C(=O)Nc1ccc(C(F)(F)F)cc1,1,-15%,-5%,32µM*,14%,i
O=C(O)CS(=O)(=O)Cc1ccc(Cl)cc1,4,/,/,/,/,/
COc1ccc(C(=O)NCc2cccc(OC)c2)cc1,10,/,/,/,/,/
Cc1ccc2[nH]c(C)c(C(O)CN3CCC(Cc4ccccc4)CC3)c2c1 (stereo not given),5,/,/,/,/,/
Cn1nc(C(=O)NCc2cccc(Cl)c2)c2c1-c1ccccc1SC2,-5,/,0%,i,20µM*,i
CC(=O)c1cccc(NC(=O)c2nc(-c3ccc(C)cc3)n3c2CCCCC3)c1,-1,2%,-2%,?,20µM*,i
c1ccc2cc3[nH]c(CNc4nc(N5CCOCC5)nc5c4ncn5-c4ccsc4)nc3cc2c1,/,/,/,14µM*,/,/
Cc1occc1C(=O)n1nnc2ccccc21,-4,11%,3%,i,16µM*,i
NC(N)=NCCCN1CCCC1,0,/,/,/,/,/
CCOC(=O)c1c(N2C(=O)CC(Sc3ccccc3C(=O)O)C2=O)sc(C)c1C (stereo not given),0,9%,-3%,i,14µM*,?
CCOc1ccccc1-c1nc(-c2ccncc2)no1,-1,10%,8%,i,18µM*,i
Cc1c(-c2cccc(Cl)c2)nc2ccccc2c1C(=O)NC1CCCC1,6,/,/,/,/,/

# Screening results from PubChem.
